Screening results from PubChem.
A selection: hits, their analogues and other compounds. The true share with any hit is near 7.9%.
HCMV inh = inhibitors of human cytomegalovirus; HFF cells, HCMV-luciferase reporter, 72 h; hits give low values; activity change, negative = inhibition, % at 57.5 µM; hit rate 4.5% among 410,000; AID 1259415; in the data active = activity change below about -60%; inconclusive = no clear call, values can overlap the other calls; inactive = above about -39%
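Two compound doses tested in HFFs infected with HCMV-luciferase, MOI 1 PFU/cell, 72 h at 37C. Lysate luminescence read with OneGlo; data normalized against buffer-only and 10uM Salinomycin inhibitor controls.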
MARV entry inh = Marburg virus entry inhibition | Marburg virus pseudotyped entry inhibition, cell reporter | Potency, µM (top dose mostly 37.8 µM), for the others: at the top dose activity change, negative = inhibition, hits mostly inhibitors | hit rate 1.8% among 300,000 | AID 540276; calls by dose curve; tested in HEK293 cells; also: potency is read from the fitted curve at half-maximal effect
FMDV inh = antivirals against foot and mouth disease virus | hit rate 1.2% among 410,000 | FMDV antiviral cell-based qHTS | Potency, µM (doses to about 57.9 µM), for the others: top-dose activity change, negative = inhibition, actives largely listed as inhibitors; calls by dose curve; tested in HEK293T cells; also: read-out not given here; potency is read from the fitted curve at half-maximal effect; nearly all actives have a fitted effect of over 45% in size
HCV inh = HCV inhibition. hit rate 3.4% among 340,000. Potency, µM (highest dose often 41.8 µM), inactives show at the top dose activity change, negative = inhibition, most hits filed as inhibitors. Huh7.5.1 HCVcc-Cre infection, luciferase reporter, 44 h; active = well fitted inhibition curve with a large enough effect; inconclusive = small, poorly fitted or top-dose-only effect, or another doubt; inactive = no such curve, though single readings can be large or run the other way; also: potency is read from the fitted curve at half-maximal effect
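Infectious HCVcc-Cre (~0.5 moi) was added to cells just after compound, with cells seeded 4 h earlier at 1,000 per well. Luciferase activity after 44 h culture reported infection; substrate was incubated 15 min at room temperature before reading.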
Lassa entry inh = Lassa virus entry inhibition. Lassa virus pseudotype entry inhibition, cell reporter. Potency, µM (doses to about 37.9 µM), for inactives: at the highest dose activity change, negative = inhibition, most hits filed as inhibitors. hit rate 1.2% among 300,000; calls by dose curve; tested in HEK293 cells; also: potency is read from the fitted curve at half-maximal effect; nearly all actives have a fitted effect of over 50% in size
* marks the source's active call; other numbers are inactive results; u = inconclusive; x = no result given; ! = not confirmed by another sample; [ ] = another dose, or the depositor's remark. % is scaled to controls: 0 for no effect and ±100 for the full control effect.

SMILES	HCMV inh	MARV entry inh	FMDV inh	HCV inh	Lassa entry inh
O=C(NCc1cccs1)C1CCN(c2ccc(S(=O)(=O)N3CCOCC3)cc2Cl)CC1	-86*	1.1µM*!	-12%	11%	u
COc1c2occc2c(OC(C)=O)c2c(=O)cc(C)oc12	-67*	16%	-22%	-28%	-1%
CC(=O)N1CCc2c(sc(NC(=O)CSc3ccc(F)cc3)c2-c2nc3ccccc3s2)C1	-96*	x	0%	x	-9%[46.1 µM]
O=C1CN(C(=O)c2ccc(S(=O)(=O)N3CCCCC3)cc2)C(c2ccc(F)cc2)c2cc(Br)ccc2N1 (stereo not drawn)	-8	u	-21%	x	u
Cc1cccc(CNC(=O)c2ccc(NC(=O)C3=CSCCO3)cc2)c1	x	x	15%	-18%	x
COC(=O)c1ccc(OC)c(CSc2nnc(COc3cccc(C)c3)o2)c1	49	16µM*	-23%	u	0%
CCNc1nc2c(c(=O)n(C)c(=O)n2C)n1Cc1ccc(F)cc1	-36	x	u	x	u
O=C(CN1CCC(C(O)(c2ccccc2)c2ccccc2)CC1)Nc1cc(Cl)ccc1Cl	55	u	x	-19%	8.2µM*
O=[N+]([O-])c1ccc(N2CCOCC2)c2ccncc12	-35	7%[46.1 µM]	-19%	-27%	-8%
CCOC(=O)CC(NC(=O)c1cc2cc(OC)ccc2oc1=O)c1ccc(OC)cc1 (stereo not drawn)	5	5%[46.1 µM]	5%	x	28%[46.1 µM]
CCN1CCc2c(sc(NC(=O)c3cc4ccccc4cc3OC)c2C(N)=O)C1	-113*	11µM*	-8%	8.9µM*	-2%[46.1 µM]
COc1ccc(/C=N/NC(=O)c2nnn(-c3nonc3N)c2-c2cccs2)cc1OC	0	-1%[46.1 µM]	u	-13%	27%[46.1 µM]
Cc1ccc(C(C(=O)NCC2CCCO2)N(C(=O)c2snc(C(N)=O)c2N)c2ccc3c(c2)OCCO3)cc1 (stereo not drawn)	-5	u	-2%	u	6.3µM*
Cc1cc(C)c(C#N)c(SCc2ccccc2)n1	-3	4%	-13%	-10%	0%
Cc1ccc(N2CCN(C(=O)c3cc(-c4ccc(F)cc4)[nH]c3C)CC2C)cc1 (stereo not drawn)	-8	u	-24%	11µM*	u
Cc1cccc(OCCCn2c(=O)oc3ccc(C)cc32)c1	-80*	1%	-8%	3%	10%
Cc1ccc(NC(=O)c2ccc(-c3nn(C)c(=O)c4ccccc34)cc2)cc1	-38	-23%	u	13µM*	-12%
COc1cc2c(cc1OC)[C@@H]1O[C@](c3ccsc3)(C2)OC2=C1C(=O)CC(C)(C)C2	x	-12%[14.2 µM]	x	x	x
Cc1ccc(C)c(CNC(=O)c2ccc3c(c2)nc2n3CCC(C)C2)c1 (stereo not drawn)	-26	x	19%	x	-26%[46.1 µM]
COc1ccc(OC)c(CNC(=O)c2nn(C)c3c2CS(=O)(=O)c2ccccc2-3)c1	-29	x	-20%	-18%	5%[46.1 µM]
N#C/C(C(=O)NCc1ccco1)=C1\S[C@@H](Cc2ccc(Cl)cc2)C(=O)N1c1ccccc1	x	16%	x	x	x
COc1ccc(-c2noc(CN(C(=O)Cc3ccc(C)cc3)C(C)C)n2)cc1	-17	u	u	x	u
CCN(CC)CCOc1ccc2c(c1)C(=NO)c1cc(OCCN(CC)CC)ccc1-2	23	2.6µM*	x	10µM*	10µM*
O=C(NCCCN1CCOCC1)C(=O)N/N=C/c1c(Cl)cccc1Cl	-39	-13%[46.1 µM]	20%	8%	2%
CCc1ccc(C2CC(=O)c3c([nH]c(C(=O)OCCOc4ccccc4)c3C)C2)cc1 (stereo not drawn)	-73*	u	u	x	u
SMILES	HCMV inh	MARV entry inh	FMDV inh	HCV inh	Lassa entry inh
Cc1cccc(CNC(=O)c2cnn(-c3nccc(-c4cc(C)sc4C)n3)c2C)n1	x	x	-8%	x	x
Cc1ccc(Cl)cc1N1CCN(C(=O)c2ccc3nc[nH]c3c2)CC1	-61*	u	-16%	-2%	u
CCNC(=S)NNC(=O)c1cc(Br)cs1	-36	17%	17%	0%	5%
COc1cc(/C=N/NC(=O)c2cccc(NC(=O)c3ccccc3)c2)ccc1O	-82*	6%[46.1 µM]	4%	14%	20%
CN(C)c1ccc(C=c2c3cc(O)ccc3n3c2cc(-c2ccccc2)[n+]3C)cc1	-101*	u	-21%	u	u
O=C1NC(=O)N(c2ccc3c(c2)OCO3)C(=O)/C1=C/c1ccsc1	30	x	u	22%	x
Cc1cccc(CC(Cc2nc3ccccc3[nH]2)c2nc3ccccc3[nH]2)c1 (stereo not drawn)	-83*	u	u	u	u
COC(=O)[C@@H]1CCCN1Cc1ccc2c(c1)CN(Cc1ccc(OC)c(C)c1)CCO2	x	x	2%	x	x
COc1ccc(-c2cc(C(=O)Nc3ccc(C)c(N)c3)c3ccccc3n2)cc1	-9	u	17%	11µM*	u
COc1ccc(OC)c(CC(=O)O)c1	30	2%	7%	12%	8%
Cc1cc(Nc2ccccc2O)nc(C)n1	-1	1%[46.1 µM]	12%	x	6%[46.1 µM]
Cc1nc2ccc(NC(=O)c3cccs3)cc2c(=O)n1Cc1ccc(Cl)cc1	-98*	u	x	u	u
COc1ccc2nc(C)cc(N3CCN(c4ccccc4)CC3)c2c1	-16	u	-27%	22µM*	-12%
CNCCCC1c2ccccc2C=Cc2ccccc21	-6	3.5µM*	-17%	u	u
COc1ccc2c(c1)CCc1cnc(-n3ncc(C(=O)NCCCN4CCOCC4)c3C)nc1-2	x	x	-4%	x	x
COc1ccc(C(=O)OCC(=O)Nc2sccc2C(N)=O)cc1[N+](=O)[O-]	-6	x	-30%	u	x
CCN1CCN(C(=O)c2cc(NC(=O)COC)cc3nc(-c4ccncc4)n(C)c23)CC1	x	x	-9%	x	x
COc1ccc([N+](=O)[O-])cc1NCc1ccccc1	-33	23%	-24%	6.3µM*	16%
Cc1ccc(C(=O)Nc2sc3c(c2C(=O)O)CCCCC3)o1	41	6.3µM*	-44%	11%	7.9µM*
Cc1ccc(-c2cc(C(=O)NCCCN3CCCC3)c3ccccc3n2)cc1C	-23	11µM*	-15%	22µM*	u
C=CCNC(=O)c1oc2ccc(S(=O)(=O)N3CCC4(CC3)OCCO4)cc2c1C	0	x	-13%	-10%	x
O=C1NC2C3CC(c4ccccc43)C12 (stereo not drawn)	-70*	x	-22%	x	x
O=C(O)c1cc(N2C(=O)C=CC2=O)cc(N2C(=O)C=CC2=O)c1	-16	10µM*	-19%	10%	-20%
CCc1cccc(NC(=O)CN(C)S(=O)(=O)c2ccc3c(c2)CCCN3C(C)=O)c1	-20	x	-16%	x	-14%[46.1 µM]
O=[N+]([O-])c1cccc(-c2csc(N/N=C/c3cccc(O)c3)n2)c1	-35	u	u	u	7.9µM*
CC[C@]12c3[nH]c4ccccc4c3CCN1C(=O)C(CC(=O)NCc1cccc(C(F)(F)F)c1)C[C@@H]2C(=O)N1CCN(C(=O)C2CC2)CC1 (stereo partly drawn)	-2	x	9%	u	x
